From paper PMC7862700, “An all-to-all approach to the identification of sequence-specific readers for epigenetic DNA modifications on cytosine”

Key:
Test in all cases: DAPPL (digital affinity profiling via proximity ligation, sequencing); 10 mM Tris-HCl pH 7.5, 50 mM NaCl, 1 mM DTT, 4% glycerol, room temperature, 30 min; GST-TFs on glutathione beads, 16-mer random dsDNA library, 0.1% formaldehyde crosslink after washing; high values mean tight binding
Conditions in all cases: protein: recombinant; tags: N-terminal GST; dsDNA, one strand shown
ELF4 = ELF4 (Homo sapiens, UniProt Q99607 1-663)
In short: (§1)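 Pools were built from human transcription factors expressed in yeast as GST fusions, captured on glutathione beads and DNA-barcoded, along with a tag-only sample. Incubation with 200 nmole of a 16-mer random double-stranded DNA library lasted 30 min at room temperature in Tris/NaCl/DTT/glycerol buffer, and was followed by washing, 0.1% formaldehyde crosslinking, proximity ligation, PCR amplification and Illumina NextSeq500 sequencing. Binding signal is the quotient of each hexamer's read frequency for a factor and its frequency for the tag-only sample.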

ETV2 = biological target: T1, ETV2 (Homo sapiens, UniProt O00321 1-342)
T1 sequence: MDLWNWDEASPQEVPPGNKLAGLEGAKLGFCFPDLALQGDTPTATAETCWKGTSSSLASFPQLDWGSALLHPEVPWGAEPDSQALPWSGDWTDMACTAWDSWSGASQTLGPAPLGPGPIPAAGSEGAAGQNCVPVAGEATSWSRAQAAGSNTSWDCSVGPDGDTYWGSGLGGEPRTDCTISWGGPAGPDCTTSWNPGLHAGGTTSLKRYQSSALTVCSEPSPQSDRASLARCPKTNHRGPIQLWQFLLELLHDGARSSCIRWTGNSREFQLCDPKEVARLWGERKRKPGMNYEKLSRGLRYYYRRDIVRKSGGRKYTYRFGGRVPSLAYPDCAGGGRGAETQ
In short: as §1

ELF3 = biological target: T2, ELF3 (Homo sapiens, UniProt P78545 1-371)
T2 sequence: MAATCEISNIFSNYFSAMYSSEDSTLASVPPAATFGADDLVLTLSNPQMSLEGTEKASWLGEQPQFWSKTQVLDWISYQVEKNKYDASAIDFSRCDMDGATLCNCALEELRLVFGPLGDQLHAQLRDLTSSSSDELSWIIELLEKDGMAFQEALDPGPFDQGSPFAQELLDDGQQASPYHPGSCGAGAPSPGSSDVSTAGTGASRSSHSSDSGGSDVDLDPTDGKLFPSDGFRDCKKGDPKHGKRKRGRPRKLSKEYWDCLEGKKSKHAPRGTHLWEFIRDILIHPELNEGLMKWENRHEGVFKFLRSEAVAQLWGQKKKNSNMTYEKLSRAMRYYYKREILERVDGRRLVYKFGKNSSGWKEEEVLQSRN
In short: as §1

ETV1 = ETV1 (Homo sapiens, UniProt P50549 1-477)
In short: as §1

ERF = biological target: T3, ERF (Homo sapiens, UniProt P50548 1-548)
T3 sequence: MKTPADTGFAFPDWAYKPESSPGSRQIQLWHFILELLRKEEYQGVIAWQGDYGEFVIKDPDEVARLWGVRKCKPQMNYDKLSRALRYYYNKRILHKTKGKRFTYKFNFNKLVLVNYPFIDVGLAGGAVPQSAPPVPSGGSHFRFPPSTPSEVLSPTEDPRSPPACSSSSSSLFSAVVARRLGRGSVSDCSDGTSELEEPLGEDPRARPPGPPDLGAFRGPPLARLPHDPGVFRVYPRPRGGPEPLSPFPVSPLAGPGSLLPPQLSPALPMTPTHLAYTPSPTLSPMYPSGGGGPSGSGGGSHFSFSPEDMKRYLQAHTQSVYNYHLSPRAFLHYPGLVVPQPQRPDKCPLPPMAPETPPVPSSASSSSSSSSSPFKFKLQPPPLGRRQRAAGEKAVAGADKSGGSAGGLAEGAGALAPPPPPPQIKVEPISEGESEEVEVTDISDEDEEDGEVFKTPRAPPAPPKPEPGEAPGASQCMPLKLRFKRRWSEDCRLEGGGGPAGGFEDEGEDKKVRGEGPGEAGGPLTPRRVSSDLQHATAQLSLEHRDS
In short: as §1

ETV3L = biological target: T4, ETV3L (Homo sapiens, UniProt Q6ZN32 1-361)
T4 sequence: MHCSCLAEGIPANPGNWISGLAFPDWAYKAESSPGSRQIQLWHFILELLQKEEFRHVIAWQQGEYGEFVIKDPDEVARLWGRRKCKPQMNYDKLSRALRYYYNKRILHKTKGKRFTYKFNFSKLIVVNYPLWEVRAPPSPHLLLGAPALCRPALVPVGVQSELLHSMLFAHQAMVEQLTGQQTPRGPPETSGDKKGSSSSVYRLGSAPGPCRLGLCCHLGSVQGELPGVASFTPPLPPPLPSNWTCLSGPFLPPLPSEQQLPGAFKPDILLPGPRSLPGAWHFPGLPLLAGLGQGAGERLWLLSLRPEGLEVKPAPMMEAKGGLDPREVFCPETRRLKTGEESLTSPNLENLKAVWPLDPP
In short: as §1

ETS2 = biological target: T5, ETS2 (Homo sapiens, UniProt P15036 1-469)
T5 sequence: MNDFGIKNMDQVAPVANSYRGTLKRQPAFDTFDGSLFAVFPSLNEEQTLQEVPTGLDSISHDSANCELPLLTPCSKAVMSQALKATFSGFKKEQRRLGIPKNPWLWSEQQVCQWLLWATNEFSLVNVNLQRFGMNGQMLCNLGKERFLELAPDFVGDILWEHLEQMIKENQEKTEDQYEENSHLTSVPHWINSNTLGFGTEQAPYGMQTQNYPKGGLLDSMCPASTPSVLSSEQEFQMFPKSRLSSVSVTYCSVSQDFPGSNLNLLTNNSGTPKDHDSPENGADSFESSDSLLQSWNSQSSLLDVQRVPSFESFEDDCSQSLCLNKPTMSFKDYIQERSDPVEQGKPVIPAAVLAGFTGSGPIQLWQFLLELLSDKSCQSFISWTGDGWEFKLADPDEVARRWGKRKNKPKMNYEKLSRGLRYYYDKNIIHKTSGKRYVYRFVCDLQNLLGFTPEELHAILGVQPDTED
In short: as §1

ETV7 = biological target: T6, ETV7 (Homo sapiens, UniProt Q9Y603 1-341)
T6 sequence: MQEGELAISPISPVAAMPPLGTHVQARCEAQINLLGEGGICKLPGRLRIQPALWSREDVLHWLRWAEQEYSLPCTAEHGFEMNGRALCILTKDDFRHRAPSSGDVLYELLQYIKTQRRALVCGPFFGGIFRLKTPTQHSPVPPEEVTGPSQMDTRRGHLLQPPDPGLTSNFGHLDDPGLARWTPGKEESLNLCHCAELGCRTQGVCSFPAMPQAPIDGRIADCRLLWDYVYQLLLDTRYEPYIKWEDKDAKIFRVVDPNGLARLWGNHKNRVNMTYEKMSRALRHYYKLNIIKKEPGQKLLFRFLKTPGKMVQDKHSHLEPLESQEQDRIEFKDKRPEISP
In short: as §1

ETV3 = biological target: T7, ETV3 (Homo sapiens, UniProt P41162-2 1-143)
T7 sequence: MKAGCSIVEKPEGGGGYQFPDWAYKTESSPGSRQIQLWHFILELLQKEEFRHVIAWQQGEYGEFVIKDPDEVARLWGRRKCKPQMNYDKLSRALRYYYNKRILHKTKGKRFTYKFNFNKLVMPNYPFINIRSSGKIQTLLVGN
In short: as §1

ETV6 = ETV6 (Homo sapiens, UniProt P41212 1-452)
In short: as §1

Sequence of ELF4 (Q99607 whole entry, the tested form may be a part): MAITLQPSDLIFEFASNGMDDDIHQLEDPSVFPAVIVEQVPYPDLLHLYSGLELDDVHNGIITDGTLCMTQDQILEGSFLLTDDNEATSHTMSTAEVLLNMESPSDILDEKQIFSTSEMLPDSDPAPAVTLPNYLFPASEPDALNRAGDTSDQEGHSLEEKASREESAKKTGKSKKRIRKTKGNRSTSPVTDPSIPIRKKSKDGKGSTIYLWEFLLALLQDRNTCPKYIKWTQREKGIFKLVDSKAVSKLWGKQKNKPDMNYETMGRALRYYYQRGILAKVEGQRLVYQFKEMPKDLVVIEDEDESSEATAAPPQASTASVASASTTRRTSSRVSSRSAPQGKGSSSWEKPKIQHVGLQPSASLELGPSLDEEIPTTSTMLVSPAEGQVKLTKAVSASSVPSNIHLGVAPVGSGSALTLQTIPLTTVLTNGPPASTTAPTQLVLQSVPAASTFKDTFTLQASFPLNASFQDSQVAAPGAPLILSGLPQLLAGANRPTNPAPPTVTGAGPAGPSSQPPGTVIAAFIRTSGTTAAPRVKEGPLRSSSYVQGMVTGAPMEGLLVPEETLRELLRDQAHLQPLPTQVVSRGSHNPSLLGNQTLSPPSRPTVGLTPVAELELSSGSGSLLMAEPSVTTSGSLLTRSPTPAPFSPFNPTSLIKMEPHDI
Sequence of ETV1 (P50549 whole entry): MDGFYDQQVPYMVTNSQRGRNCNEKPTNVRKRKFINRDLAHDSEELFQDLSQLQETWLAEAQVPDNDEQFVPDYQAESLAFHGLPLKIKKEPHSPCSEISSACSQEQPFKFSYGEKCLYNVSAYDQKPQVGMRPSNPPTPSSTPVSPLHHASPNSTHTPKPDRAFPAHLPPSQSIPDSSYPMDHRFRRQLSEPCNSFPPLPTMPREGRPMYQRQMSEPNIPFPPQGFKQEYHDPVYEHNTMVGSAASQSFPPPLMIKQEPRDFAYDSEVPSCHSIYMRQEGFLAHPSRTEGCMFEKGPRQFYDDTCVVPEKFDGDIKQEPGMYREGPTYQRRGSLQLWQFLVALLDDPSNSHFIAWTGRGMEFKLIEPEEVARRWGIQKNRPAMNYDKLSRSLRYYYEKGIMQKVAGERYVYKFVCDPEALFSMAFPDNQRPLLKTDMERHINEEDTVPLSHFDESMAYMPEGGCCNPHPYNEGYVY
Sequence of ETV6 (P41212 whole entry): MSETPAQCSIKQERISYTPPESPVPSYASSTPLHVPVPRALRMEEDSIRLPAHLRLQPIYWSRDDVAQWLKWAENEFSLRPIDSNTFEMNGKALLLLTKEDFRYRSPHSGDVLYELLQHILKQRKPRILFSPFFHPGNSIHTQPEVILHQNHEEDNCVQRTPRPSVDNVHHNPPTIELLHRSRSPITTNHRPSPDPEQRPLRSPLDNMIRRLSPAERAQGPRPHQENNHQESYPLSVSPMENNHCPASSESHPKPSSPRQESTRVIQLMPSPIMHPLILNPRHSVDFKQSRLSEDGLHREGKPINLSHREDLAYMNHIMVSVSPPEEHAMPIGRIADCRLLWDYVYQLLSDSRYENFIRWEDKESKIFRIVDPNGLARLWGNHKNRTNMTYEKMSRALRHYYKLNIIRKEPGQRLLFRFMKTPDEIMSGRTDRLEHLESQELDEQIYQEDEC

CGATGT was tested. Which binding signal (ELF4) did it give?
Its binding signal is 1.04 fold enrichment (6-mer frequency, TF over GST control).

And the binding signal (ETV2)?
The binding signal was 1.07 fold enrichment (6-mer frequency, TF over GST control).

What about the binding signal (ELF3) of the same sequence?
Its binding signal is 1.11 fold enrichment (6-mer frequency, TF over GST control).

And the binding signal (ETV1)?
The binding signal was 1.1 fold enrichment (6-mer frequency, TF over GST control).

What about the binding signal (ERF) of the same sequence?
Its binding signal is 1.16 fold enrichment (6-mer frequency, TF over GST control).

And the binding signal (ETV3L)?
Its binding signal is 1.09 fold enrichment (6-mer frequency, TF over GST control).

And the binding signal (ETS2)?
Its binding signal is 1.12 fold enrichment (6-mer frequency, TF over GST control).

And the binding signal (ETV7)?
Its binding signal is 1.14 fold enrichment (6-mer frequency, TF over GST control).

What about the binding signal (ETV3) of the same sequence?
Its binding signal is 1.19 fold enrichment (6-mer frequency, TF over GST control).

And the binding signal (ETV6)?
Its binding signal is 1.03 fold enrichment (6-mer frequency, TF over GST control).
